This passage reports NF-kB reporter, IRF reporter and viability score results from the supplement of paper PMC10646978.

± gives the standard deviation.

Conditions in all cases: modulator concentration 10 µM
For test [1], the system named is RAW-Dual (murine macrophage reporter line). The test can be described thus: NF-kB reporter (SEAP) activity fold change vs agonist alone; higher = enhanced NF-kB activity. The essentials: (§1)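 In 384-well plates holding 50 000 RAW-Dual murine macrophage reporter cells per well, compound at 10 μM final was pre-incubated for 1 hour at 37 °C, after which a PRR agonist was added overnight. Supernatant SEAP read with QUANTI-Blue at 620 nm absorbance reported NF-κB, and Lucia luciferase read with QUANTI-Luc luminescence reported IRF. Fold change values come from dividing each reporter signal by the mean of agonist-only control wells on the same plate, averaged over replicate plates with propagated errors.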

Test [2] has the same test system. As to the kind of experiment: IRF reporter (Lucia luciferase) activity fold change vs agonist alone; higher = enhanced IRF activity. In a few lines: as §1
Test [3] has the same test system. As to the kind of experiment: viability score (confluency relative to resting cells, overnight) (fraction); higher = more viable, active = viable (0.7 or more). In a few lines: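 In 384-well plates, RAW-Dual macrophages received compound at a final 10 μM overnight. Two confluency masks were then made with IncuCyte software from IncuCyte images of all imaged wells. The viability score is defined as confluency relative to resting cells. Passing the cutoff required both masks to lie above 70% of resting cells.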

[4] abbreviates: agonist: CpG ODN 1826 0.5 ug/mL.

Consider `O=C(CCN1C(=O)c2cccc([N+](=O)[O-])c2C1=O)Nc1ccc(F)cc1`, for which the NF-kB reporter in test [1] (setting [4]) is 1.01 ± 0.13; in test [1] (agonist: LPS 0.1 ug/mL) it was 1.02 ± 0.069; in test [1] (agonist: MPLA […]), 1.02 ± 0.035. The figures for the IRF reporter in test [2] (agonist: 3'3'-cGAMP 10 ug/mL), in test [2] (agonist: LPS 0.1 ug/mL) and in test [2] (agonist: MPLA […]) were 0.875 ± 0.082, 0.958 ± 0.099 and 1.07 ± 0.23, respectively. Besides, in test [3], the viability score is 1 (active).
In the case of `CC(C)(C)SCC(O)Cn1c2ccc(Br)cc2c2cc(Br)ccc21` (stereo unspecified), the NF-kB reporter in test [1] (setting [4]) is 0.767 ± 0.06; in test [1] (agonist: LPS 0.1 ug/mL) it was 0.846 ± 0.1; in test [1] (agonist: MPLA […]) it was 0.91 ± 0.098. Moreover, the IRF reporter is 0.844 ± 0.039 in test [2] (agonist: 3'3'-cGAMP 10 ug/mL), 1.31 ± 0.079 in test [2] (agonist: LPS 0.1 ug/mL) and 1.4 ± 0.12 in test [2] (agonist: MPLA […]). In test [3], the viability score was 0.999 (active).
Consider `CCC(=O)NS(=O)(=O)c1ccc(-c2c(-c3ccccc3)noc2C)cc1`, for which the results for the NF-kB reporter in test [1] (setting [4]), in test [1] (agonist: LPS 0.1 ug/mL) and in test [1] (agonist: MPLA […]) were 0.921 ± 0.14, 1.2 ± 0.26 and 0.905 ± 0.05, respectively. Also, the values for the IRF reporter in test [2] (agonist: 3'3'-cGAMP 10 ug/mL), in test [2] (agonist: LPS 0.1 ug/mL) and in test [2] (agonist: MPLA […]) were 0.971 ± 0.051, 1.47 ± 0.31 and 1.25 ± 0.1, respectively. In test [3], the viability score is 0.996 (active).
For `COC(=O)C1=CN(CC2CCCO2)C=C(C(=O)OC)C1c1ccc2c(c1)OCO2` (stereo unspecified), the NF-kB reporter in test [1] (setting [4]) worked out at 1.03 ± 0.12; in test [1] (agonist: LPS 0.1 ug/mL), 1.1 ± 0.093; in test [1] (agonist: MPLA […]), 1.02 ± 0.071. Besides, the IRF reporter in test [2] (agonist: 3'3'-cGAMP 10 ug/mL) worked out at 1.07 ± 0.036; in test [2] (agonist: LPS 0.1 ug/mL), 1.46 ± 0.16; in test [2] (agonist: MPLA […]), 1.12 ± 0.089. Moreover, the viability score in test [3] was 1.01 (active).
In the case of `COC(=O)C1=C(C)NC(C)=C(C(=O)OC)C1c1ccc(-c2ccc(Cl)cc2Cl)o1`, the NF-kB reporter in test [1] (setting [4]) amounted to 1.01 ± 0.081; in test [1] (agonist: LPS 0.1 ug/mL) it was 0.943 ± 0.064; in test [1] (agonist: MPLA […]), 0.922 ± 0.092. For the same molecule, the results for the IRF reporter in test [2] (agonist: 3'3'-cGAMP 10 ug/mL), in test [2] (agonist: LPS 0.1 ug/mL) and in test [2] (agonist: MPLA […]) were 0.872 ± 0.022, 1.23 ± 0.11 and 1.22 ± 0.22, respectively. In test [3], the viability score is 1.02 (active).
On to `CCN1C(=O)C(=Cc2c[nH]c3ccccc23)SC1=S`, for which the figures for the NF-kB reporter in test [1] (setting [4]), in test [1] (agonist: LPS 0.1 ug/mL) and in test [1] (agonist: MPLA […]) were 0.67 ± 0.075, 0.994 ± 0.081 and 0.868 ± 0.033, respectively. The IRF reporter in test [2] (agonist: 3'3'-cGAMP 10 ug/mL) was found to be 0.813 ± 0.16; in test [2] (agonist: LPS 0.1 ug/mL) it was 1.02 ± 0.084; in test [2] (agonist: MPLA […]), 1.36 ± 0.18. Besides, the viability score in test [3] is 0.804 (active).
Turning to `CN1CC(c2ccccc2)OC1=O` (stereo unspecified), the NF-kB reporter in test [1] (setting [4]) was 1.06 ± 0.17; in test [1] (agonist: LPS 0.1 ug/mL) it was 0.949 ± 0.083; in test [1] (agonist: MPLA […]) it was 1.08 ± 0.093. The figures for the IRF reporter in test [2] (agonist: 3'3'-cGAMP 10 ug/mL), in test [2] (agonist: LPS 0.1 ug/mL) and in test [2] (agonist: MPLA […]) were 1.07 ± 0.033, 1.32 ± 0.2 and 1.29 ± 0.23, respectively. Besides, the viability score in test [3] was 1 (active).
On to `CCOCCOC(=O)C1=C(C)NC2=C(C(=O)CCC2)C1c1coc2ccc(C)cc2c1=O` (stereo unspecified), for which the NF-kB reporter in test [1] (setting [4]) worked out at 0.973 ± 0.083; in test [1] (agonist: LPS 0.1 ug/mL), 0.961 ± 0.12; in test [1] (agonist: MPLA […]) it was 0.993 ± 0.12. Besides, the IRF reporter in test [2] (agonist: 3'3'-cGAMP 10 ug/mL) came out at 1.01 ± 0.029; in test [2] (agonist: LPS 0.1 ug/mL) it was 1.41 ± 0.14; in test [2] (agonist: MPLA […]), 1.18 ± 0.11. Also, in test [3], the viability score is 1.01 (active).
Turning to `Cc1ccc(C(=O)N2N=C(c3ccc(Cl)cc3)CC2(O)C(F)(F)F)o1` (stereo unspecified), the NF-kB reporter in test [1] (setting [4]) came to 0.721 ± 0.06; in test [1] (agonist: LPS 0.1 ug/mL) it was 0.82 ± 0.054; in test [1] (agonist: MPLA […]), 0.974 ± 0.097. For the same molecule, the IRF reporter in test [2] (agonist: 3'3'-cGAMP 10 ug/mL) amounted to 0.975 ± 0.06; in test [2] (agonist: LPS 0.1 ug/mL), 1.33 ± 0.077; in test [2] (agonist: MPLA […]), 1.42 ± 0.16. For the same molecule, the viability score in test [3] is 1 (active).
In the case of `CC(=O)c1cc2c(o1)C(=O)c1ccccc1C2=O`, the NF-kB reporter in test [1] (setting [4]) is 1.19 ± 0.28; in test [1] (agonist: LPS 0.1 ug/mL), 1.36 ± 0.068; in test [1] (agonist: MPLA […]) it was 1.31 ± 0.1. The IRF reporter was 0.995 ± 0.035 in test [2] (agonist: 3'3'-cGAMP 10 ug/mL), 1.12 ± 0.16 in test [2] (agonist: LPS 0.1 ug/mL) and 1.18 ± 0.27 in test [2] (agonist: MPLA […]). Also, the viability score in test [3] was 0.995 (active).
As to `O=C(CSC1CCCCC1)Nc1cc(C(F)(F)F)ccc1Cl`, the NF-kB reporter in test [1] (setting [4]) came to 0.516 ± 0.045; in test [1] (agonist: LPS 0.1 ug/mL), 1.38 ± 0.11; in test [1] (agonist: MPLA […]), 1.39 ± 0.063. For the same molecule, the IRF reporter was 1.45 ± 0.14 in test [2] (agonist: 3'3'-cGAMP 10 ug/mL), 2.2 ± 0.16 in test [2] (agonist: LPS 0.1 ug/mL) and 1.47 ± 0.43 in test [2] (agonist: MPLA […]). Moreover, the viability score in test [3] was 1.01 (active).
Turning to `Cl.OC(CCN1CCCC1)(c1ccccc1)C1CCCCC1` (stereo unspecified), the NF-kB reporter in test [1] (setting [4]) is 0.822 ± 0.28; in test [1] (agonist: LPS 0.1 ug/mL) it was 1.13 ± 0.061; in test [1] (agonist: MPLA […]) it was 1.12 ± 0.088. The IRF reporter in test [2] (agonist: 3'3'-cGAMP 10 ug/mL) is 0.625 ± 0.025; in test [2] (agonist: LPS 0.1 ug/mL) it was 1.07 ± 0.14; in test [2] (agonist: MPLA […]), 1.18 ± 0.26. In test [3], the viability score is 0.976 (active).
Turning to `CN(C)c1nc(CNC(=O)c2cnn(-c3ccccc3)n2)nc(N2CCCC2)n1`, the NF-kB reporter came out at 1.01 ± 0.052 in test [1] (setting [4]), 1.1 ± 0.086 in test [1] (agonist: LPS 0.1 ug/mL) and 1.02 ± 0.11 in test [1] (agonist: MPLA […]). Besides, the IRF reporter in test [2] (agonist: 3'3'-cGAMP 10 ug/mL) was 1.05 ± 0.054; in test [2] (agonist: LPS 0.1 ug/mL), 1.26 ± 0.08; in test [2] (agonist: MPLA […]) it was 1.13 ± 0.31. Further, the viability score in test [3] is 1.02 (active).
